PubChem BioAssay (Tox21)
“And” between values parts separate entries of the source, which are not always exact repeats. Identical values can stand only once. Records with an inconclusive call do not appear. Entries that show only a call come without a potency. The source made the active and inactive calls. Unless noted, the call rests on the fitted dose curve; in most records, active means well fitted curve in the direction sought with a large enough effect in the repeat runs; inconclusive means weak or mixed curves; inactive means no such curve, though single readings can be large; an effect the other way counts as inactive or inconclusive.

Molecular target: Androgen receptor (Homo sapiens) (UniProt P10275)
Test: qHTS assay to identify small molecule antagonists of the androgen receptor (AR) signaling pathway (AID 743035; active means well fitted inhibition curve with a large enough effect in the signal ratio in the repeat runs, not every such curve was filed as active; the % refers to the signal ratio)
Settings: HEK293 AR-UAS-bla, R1881-stimulated, beta-lactamase FRET, 16 h; series mostly up to 58.5 µM
Procedure, shortened: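 Antagonist mode: AR-bla HEK293 cells co-treated with test compounds and agonist R1881 for 16 h at 37C, 5% CO2. Beta-lactamase activity read as FRET fluorescence after 2 h room-temperature substrate loading.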

Sequence of Androgen receptor (Homo sapiens) (P10275 whole entry, looked up): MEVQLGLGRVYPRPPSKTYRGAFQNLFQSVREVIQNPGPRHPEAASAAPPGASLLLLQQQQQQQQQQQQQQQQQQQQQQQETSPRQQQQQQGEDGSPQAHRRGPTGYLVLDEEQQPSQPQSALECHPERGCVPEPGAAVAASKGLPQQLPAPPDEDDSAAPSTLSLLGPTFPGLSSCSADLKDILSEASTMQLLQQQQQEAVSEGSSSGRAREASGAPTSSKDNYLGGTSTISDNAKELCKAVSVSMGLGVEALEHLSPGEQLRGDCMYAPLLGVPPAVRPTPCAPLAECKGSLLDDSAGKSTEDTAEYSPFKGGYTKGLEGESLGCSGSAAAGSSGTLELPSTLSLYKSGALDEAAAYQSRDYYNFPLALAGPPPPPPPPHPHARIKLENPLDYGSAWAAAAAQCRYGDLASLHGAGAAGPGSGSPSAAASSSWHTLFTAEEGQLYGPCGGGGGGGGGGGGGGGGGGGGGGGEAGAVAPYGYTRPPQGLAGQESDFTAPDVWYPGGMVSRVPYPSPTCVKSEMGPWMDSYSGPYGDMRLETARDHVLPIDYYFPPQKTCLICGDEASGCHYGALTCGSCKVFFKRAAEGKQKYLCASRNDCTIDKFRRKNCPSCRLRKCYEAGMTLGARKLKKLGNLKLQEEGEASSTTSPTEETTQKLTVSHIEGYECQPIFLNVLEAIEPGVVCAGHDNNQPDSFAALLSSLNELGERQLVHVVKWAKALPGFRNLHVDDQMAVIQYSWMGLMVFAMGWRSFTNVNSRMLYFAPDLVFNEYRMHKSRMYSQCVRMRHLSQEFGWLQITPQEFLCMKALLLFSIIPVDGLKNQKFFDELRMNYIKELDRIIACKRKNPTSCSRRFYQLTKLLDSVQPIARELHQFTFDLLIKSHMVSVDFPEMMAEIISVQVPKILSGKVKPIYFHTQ

| Compound | Potency |
| --- | --- |
| CN1CC[C@]23c4c5ccc(O)c4O[C@H]2[C@@H](O)C=C[C@H]3[C@H]1C5 | inactive |
| CC(Cl)C(=O)O (stereo not drawn) | inactive |
| C=C(Cl)Cl | inactive |
| CC(C)(C)NCC(O)c1cc(Cl)c(N)c(C(F)(F)F)c1 (stereo not drawn) | inactive |
| COC(=O)C1(O)c2ccccc2-c2ccccc21 | inactive |

Molecular target: Androgen receptor (Homo sapiens) (UniProt P10275)
Test: qHTS assay to identify small molecule agonists of the androgen receptor (AR) signaling pathway (AID 743036; active means well fitted activation curve with a large enough effect in the signal ratio in the repeat runs, with a control signal flat, not every such curve was filed as active; the % refers to the signal ratio)
Settings: HEK293 AR-UAS-bla GripTite, beta-lactamase FRET ratio, 16 h; series mostly up to 62.4 µM
Procedure, shortened: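 AR-UAS-bla HEK293 cells, plated 4 h before dosing, were treated with compound for 16 h at 37C. beta-Lactamase reporter read after 2 h with LiveBLAzer B/G FRET substrate at room temperature.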

| Compound | Potency |
| --- | --- |
| CC(C)(C)N(NC(=O)c1ccc(Cl)cc1)C(=O)c1ccccc1 | inactive |
| CC(Cl)C(=O)O (stereo not drawn) | inactive |
| C=C(Cl)Cl | inactive |
| O=C(Cl)OCCOCCOC(=O)Cl | inactive |
| CC(C)(C)NCC(O)c1cc(Cl)c(N)c(C(F)(F)F)c1 (stereo not drawn) | inactive |
| COC(=O)C1(O)c2ccccc2-c2ccccc21 | inactive |

Molecular target: Androgen receptor (Homo sapiens) (UniProt P10275)
Test: qHTS assay to identify small molecule agonists of the androgen receptor (AR) signaling pathway using the MDA cell line (AID 743040; further: nearly all actives have a fitted effect of over 20% in size)
Settings: MDA-kb2 AR-luc cells, MMTV luciferase, 16 h; activity change: at 70.3 µM (top of the series), hits give high values
Procedure, shortened: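 Stable MMTV-luciferase reporter in MDA-kb2 cells; note the promoter carries GR as well as AR response elements. 16 h compound treatment, 37C, 0% CO2; ONE-Glo luminescence endpoint.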

| Compound | Potency |
| --- | --- |
| CC(C)(C)N(NC(=O)c1ccc(Cl)cc1)C(=O)c1ccccc1 | inactive |
| CN1CC[C@]23c4c5ccc(O)c4O[C@H]2[C@@H](O)C=C[C@H]3[C@H]1C5 | inactive |
| CC(Cl)C(=O)O (stereo not drawn) | inactive |
| O=C(O)CCCOc1ccc(Cl)cc1Cl | inactive |
| C=C(Cl)Cl | inactive |
| O=C(Cl)OCCOCCOC(=O)Cl | inactive |
| CC(C)(C)NCC(O)c1cc(Cl)c(N)c(C(F)(F)F)c1 (stereo not drawn) | inactive |
| COC(=O)C1(O)c2ccccc2-c2ccccc21 | inactive |

Test system: not listed separately
Test: qHTS assay to identify small molecule antagonists of the androgen receptor (AR) signaling pathway using the MDA cell line - cell viability counter screen (AID 743041; further: nearly all actives have a fitted effect of over 45% in size; further: potency means the concentration at half of the fitted maximal effect)
Settings: MDA-kb2 viability, CellTiter-Fluor, 16 h, cells co-treated with R1881 androgen agonist; series mostly up to 70.3 µM
Procedure, shortened: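 Using the breast carcinoma line MDA-kb2 AR-luc, test chemicals were co-incubated with R1881 for 16 h; CellTiter-Fluor reagent, added at 15.5 h, provided a fluorescence measure of live cells.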

| Compound | Potency |
| --- | --- |
| CC(C)(C)N(NC(=O)c1ccc(Cl)cc1)C(=O)c1ccccc1 | inactive |
| CN1CC[C@]23c4c5ccc(O)c4O[C@H]2[C@@H](O)C=C[C@H]3[C@H]1C5 | inactive |
| C[Si](Cn1cncn1)(c1ccc(F)cc1)c1ccc(F)cc1 | inactive |
| CCC1CCC(=O)O1 (stereo not drawn) | inactive |
| CCOP(=S)(OCC)Oc1ccc(S(C)=O)cc1 (stereo not drawn) | inactive |
| O=C(O)C(O)C(O)C(=O)O (stereo not drawn) | inactive |
| C#C[C@]1(O)CC[C@H]2[C@@H]3CCC4=CC(=O)CCC4=C3C=C[C@@]21CC | inactive |
| Cc1cccc(C)c1NC1=NCCCS1 | inactive |
| O=C(Cc1ccccc1)OCCc1ccccc1 | inactive |
| Oc1cccc(Cl)c1 | inactive |
| C=CC(C)(CCC=C(C)C)OC(=O)c1ccccc1N (stereo not drawn) | inactive |
| NNCCO | inactive |
| Cc1nc2ccccc2c(=O)n1-c1ccccc1Cl | inactive |
| C[C@H](N)[C@H](O)c1ccc(O)c(O)c1 | inactive |
| O=C(NC(=O)c1cc(F)c(F)cc1Cl)Nc1cc(F)ccc1N1CCC(C(=O)O)CC1 | inactive |
| CC(C)C1(C)N=C(c2ncccc2C(=O)O)NC1=O (stereo not drawn) | inactive |
| Cc1nnc(-c2ccccc2)c(=O)n1N | inactive |
| Nc1cccc2ccccc12 | inactive |

| Compound | Potency |
| --- | --- |
| COC1CC(=C(c2cccs2)c2cccs2)C[N+](C)(C)C1 (stereo not drawn) | inactive |
| CC(Cl)C(=O)O (stereo not drawn) | inactive |
| CCCC[N+]1(C)[C@@H]2CC(OC(=O)[C@H](CO)c3ccccc3)C[C@H]1[C@@H]1O[C@@H]12 (stereo partly drawn) | inactive |
| CN(C)C(=O)Nc1cccc(OC(=O)NC(C)(C)C)c1 | inactive |
| CN(C)c1ccc(N=O)cc1 | 54.6 µM (active) and 27.3 µM (active) |
| NC(=S)c1c(Cl)cccc1Cl | inactive |
| CCSCc1ccccc1OC(=O)NC | inactive |
| O=C(O)CCCOc1ccc(Cl)cc1Cl | inactive |
| CC[N+]1(CCOC(=O)C(O)(c2ccccc2)c2ccccc2)CCCCC1 | inactive |
| CC(=O)OC(c1ccccc1)C(Cl)(Cl)Cl (stereo not drawn) | inactive |
| C[C@H]1[C@@H]2Cc3ccc(O)cc3[C@@]1(C)CCN2C | inactive |
| C=C(Cl)Cl | inactive |
| COc1cc(CC(C)N)c(OC)cc1Br (stereo not drawn) | inactive |
| O=C(Cl)OCCOCCOC(=O)Cl | inactive |
| CC(C)(C)NCC(O)c1cc(Cl)c(N)c(C(F)(F)F)c1 (stereo not drawn) | inactive |
| O=S(=O)(Cl)Cl | inactive |
| COC(=O)C1(O)c2ccccc2-c2ccccc21 | inactive |
| OC[P+](CO)(CO)CO | inactive |

Molecular target: Androgen receptor (Homo sapiens) (UniProt P10275)
Test: qHTS assay to identify small molecule antagonists of the androgen receptor (AR) signaling pathway using the MDA cell line (AID 743042; further: nearly all actives have a fitted effect of over 55% in size)
Settings: MDA-kb2 AR-luc, MMTV luciferase, R1881 antagonist, 16 h; series mostly up to 70.3 µM
Procedure, shortened: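 Antagonist mode: compounds plus R1881 agonist added to MDA-kb2 AR-luc cells, incubated 16 h at 37C. Luciferase reporter luminescence quantified, with multiplexed CellTiter-Fluor readout for cell viability.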

| Compound | Potency |
| --- | --- |
| CC(C)(C)N(NC(=O)c1ccc(Cl)cc1)C(=O)c1ccccc1 | inactive |
| CN1CC[C@]23c4c5ccc(O)c4O[C@H]2[C@@H](O)C=C[C@H]3[C@H]1C5 | inactive |
| CC(Cl)C(=O)O (stereo not drawn) | inactive |
| O=C(O)CCCOc1ccc(Cl)cc1Cl | inactive |
| C=C(Cl)Cl | inactive |
| O=C(Cl)OCCOCCOC(=O)Cl | inactive |
| CC(C)(C)NCC(O)c1cc(Cl)c(N)c(C(F)(F)F)c1 (stereo not drawn) | inactive |
| COC(=O)C1(O)c2ccccc2-c2ccccc21 | inactive |
